From the supplement of paper PMC6522484
± gives the standard deviation of the averaged measurements.

Legend:
DLD1 [1] = test: cell viability (CellTiter-Glo) relative to plate median (fraction of plate median); higher = more viable cells; conditions: 5 µM; treatment time 24 h; reporter: 7TFP
Summary of the method: (§1)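 Luminescence, normalised well by well to the plate median, is tabulated as a mean of independent replicates. There were two replicates, run on colorectal cancer lines stably transduced with lentiviral TCF/Wnt firefly luciferase reporters and dosed with library compounds at a final 5 µM for 24 h. Readouts were firefly luciferase or CellTiterGlo on parallel plates.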

HCT116 = test: as above; conditions: 5 µM; treatment time 24 h; reporter: TCF4/Wnt
Summary of the method: as §1

SW480 [2] = test: as above; conditions: 5 µM; treatment time 24 h; reporter: 7TFP
Summary of the method: as §1

DLD1 [3] = test: TCF/Wnt firefly luciferase reporter signal relative to plate median (fraction of plate median); higher = higher Wnt reporter signal; conditions: 5 µM; treatment time 24 h; reporter: 7TFP
Summary of the method: as §1

SW480 [4] = test: as above; conditions: 5 µM; treatment time 24 h; reporter: 7TFP
Summary of the method: as §1

SMILES | cell viability (DLD1 [1]) | cell viability (HCT116) | cell viability (SW480 [2]) | TCF/Wnt firefly luciferase reporter signal (DLD1 [3]) | TCF/Wnt firefly luciferase reporter signal (SW480 [4])
N=C(N)NC(=O)c1nc(Cl)c(N)nc1N | 0.963 ± 0.067 | 0.988 ± 0.046 | 1.01 ± 0.057 | 0.937 ± 0.024 | 1 ± 0.084
C[N+](C)(C)CC(=O)O | 0.9965 ± 0.005 | 0.98 ± 0.042 | 0.926 ± 0.036 | 0.906 ± 0.1 | 0.9215 ± 0.0064
CN(C)C(=N)NC(=N)N | 0.966 ± 0.076 | 1.003 ± 0.0099 | 1.01 ± 0.025 | 1.03 ± 0.13 | 1 ± 0.054
CO[C@@H]1[C@@H](OC(N)=O)[C@@H](O)[C@H](Oc2ccc3c(O)c(NC(=O)c4ccc(O)c(CC=C(C)C)c4)c(=O)oc3c2C)OC1(C)C | 0.988 ± 0.088 | 0.8935 ± 0.005 | 1.004 ± 0.0085 | 1.27 ± 0.05 | 1.14
Cc1c(Nc2ncccc2C(=O)O)cccc1C(F)(F)F | 0.977 ± 0.016 | 1.1 ± 0.11 | 1.04 ± 0.042 | 1.11 ± 0.057 | 0.948 ± 0.14
COc1ccc2c(c1OC)OC[C@@H](c1ccc(OC)c(OC)c1OC)C2 | 1.01 ± 0.069 | 1.1 ± 0.099 | 1.06 ± 0.035 | 1.04 ± 0.09 | 0.961 ± 0.055
CN(C)CCOC(=O)C(c1ccccc1)C1(O)CCCC1 (stereo not given) | 0.986 ± 0.0014 | 1.07 ± 0.099 | 1 ± 0.013 | 1.12 ± 0.12 | 1.05 ± 0.12
CCN[C@@H]1C[C@H](N)[C@@H](O[C@H]2OC(CN)=CC[C@H]2N)[C@H](O)[C@H]1O[C@H]1OC[C@](C)(O)[C@H](NC)[C@H]1O | 0.992 ± 0.026 | 0.903 ± 0.052 | 0.978 ± 0.025 | 0.906 ± 0.15 | 0.953 ± 0.021
Clc1ccc(CSC(Cn2ccnc2)c2ccc(Cl)cc2Cl)cc1 (stereo not given) | 1.01 ± 0.015 | 0.932 ± 0.14 | 0.954 ± 0.11 | 0.88 ± 0.035 | 0.952 ± 0.036
C[C@H]1O[C@H](O[C@H]2[C@H](O)[C@@H](O)[C@@H](O[C@H]3[C@H](O)[C@@H](O)C(O)O[C@@H]3CO)O[C@@H]2CO)[C@H](O)[C@@H](O)[C@@H]1N[C@H]1C=C(CO)[C@@H](O)[C@H](O)[C@H]1O (stereo not given in full) | 1.01 ± 0.034 | 0.96 ± 0.057 | 0.988 ± 0.012 | 1.06 | 1.02 ± 0.014
CCC(C)C(NC)C(=O)O (stereo not given) | 0.959 ± 0.073 | 0.923 ± 0.058 | 0.946 ± 0.05 | 1.01 ± 0.22 | 0.947 ± 0.09
COc1ccc(-c2cc(=O)c3c(O)c(OC)c(OC)c(OC)c3o2)cc1OC | 1.07 ± 0.085 | 1.19 ± 0.11 | 1.15 ± 0.18 | 0.964 ± 0.065 | 0.967 ± 0.2
FC(F)(F)c1ccccc1-n1ccnc1 | 1.02 ± 0.04 | 1.01 ± 0.017 | 1 ± 0.026 | 1.03 ± 0.064 | 0.912 ± 0.14
CNCCC=C1c2ccccc2CCc2ccccc21 | 0.9585 ± 0.00071 | 0.979 ± 0.12 | 0.972 ± 0.0057 | 1.02 ± 0.079 | 1.04 ± 0.12
CC1=CC(=O)c2ccccc2C1=O | 1.04 ± 0.05 | 0.955 ± 0.064 | 1.025 ± 0.0071 | 1.02 ± 0.044 | 0.914 ± 0.013
Cc1cc(O)c(C=O)c2c1C(=O)Oc1c(COC(=O)/C=C/C(=O)O)c(O)c(C(=O)O)c(C)c1O2 | 0.992 ± 0.026 | 1.05 ± 0.021 | 0.966 ± 0.011 | 0.933 ± 0.12 | 0.939 ± 0.12
CC(=O)N1CCCC(N)C1=O (stereo not given) [N-Acetyl-3-amino-2-piperidinon] | 0.974 ± 0.079 | 0.871 ± 0.021 | 0.946 ± 0.015 | 0.821 ± 0.13 | 0.851 ± 0.044
CC(=O)O[C@H]1CC[C@]2(C)[C@H]3C(=O)C=C4[C@@H]5[C@@H](C)[C@H](C)CC[C@]5(C(=O)O)CC[C@@]4(C)[C@]3(C)CC[C@H]2C1(C)C | 1.005 ± 0.0071 | 1.05 | 0.993 ± 0.011 | 1 ± 0.16 | 1.09 ± 0.028
COc1cc2oc3cc(OC)c(OC)c(CC=C(C)C)c3c(=O)c2c(O)c1CC=C(C)C | 1.08 ± 0.16 | 1 ± 0.078 | 1.02 ± 0.054 | 1.1 ± 0.19 | 0.968 ± 0.046
CC(C)=CCC/C(C)=C\CO | 0.992 ± 0.082 | 1.02 ± 0.042 | 1.1 ± 0.05 | 0.999 ± 0.016 | 0.964 ± 0.046
CC(=O)[C@H]1CC[C@H]2[C@@H]3CCC4=CC(=O)CC[C@]4(C)[C@H]3CC[C@]12C | 1.01 ± 0.078 | 1.02 ± 0.12 | 0.992 ± 0.025 | 0.979 ± 0.03 | 1.04 ± 0.028
C=CCCCCCCCCCCCc1ccco1 | 0.98 ± 0.085 | 1 ± 0.069 | 1.01 ± 0.035 | 0.854 ± 0.0099 | 0.957 ± 0.028
Cn1c(=O)[nH]c2[nH]cnc2c1=O | 1.02 ± 0.042 | 1.04 ± 0.14 | 1.04 ± 0.072 | 0.964 ± 0.011 | 0.992 ± 0.025
C/C=C/C/C=C/CCC(=O)[C@H]1O[C@H]1C(N)=O [Cerulenin] | 0.927 ± 0.092 | 0.951 ± 0.069 | 0.946 ± 0.018 | 1.01 ± 0.11 | 0.993 ± 0.025
COC(=O)Nc1nc2cc(C(=O)c3ccccc3)ccc2[nH]1 | 0.884 ± 0.069 | 0.801 ± 0.1 | 1 ± 0.028 | 0.896 ± 0.027 | 0.94 ± 0.023
Cc1cc(=O)[nH]c(=S)[nH]1 | 1.07 ± 0.05 | 1.01 ± 0.072 | 0.979 ± 0.018 | 1.07 ± 0.071 | 0.9835 ± 0.0064
CC(=O)NO | 1.035 ± 0.0071 | 0.999 ± 0.059 | 1.05 ± 0.057 | 1.155 ± 0.0071 | 1.075 ± 0.0071
COC(=O)[C@@H]1OC(=O)C2OC23[C@@]1(C)CCC1[C@]2(C)C(C[C@H](O)[C@]13C)C(C)(C)[C@H](OC(C)=O)C[C@@H]2OC(C)=O (stereo partly drawn) [7beta-HYDROXY-7-DESACETOXYKHIVORINIC ACID, METHYL ESTER] | 1.01 ± 0.095 | 1.065 ± 0.0071 | 1.05 | 1.11 ± 0.18 | 1.03 ± 0.042
CC[C@H](CC[C@@H](C)[C@H]1CC[C@H]2[C@@H]3CC=C4C[C@@H](O)CC[C@]4(C)[C@H]3CC[C@]12C)C(C)C [beta-SITOSTEROL] | 1.07 ± 0.13 | 1.03 ± 0.035 | 1.13 ± 0.014 | 0.872 ± 0.0028 | 1.02 ± 0.035
